Hit rate of the full screen: of about 200,000 compounds, about 670 (0.34%) were called active. No stated cut-off is given here; in the data, active means activation above about 22%; inactive means the rest. The entries come from a sample that favours actives as a whole.
Target: Peroxisome proliferator-activated receptor gamma (Homo sapiens) (UniProt P37231)
Experiment: agonists of PPARg-SRC-2 recruitment, primary screen, biochemical, HTS (AID 1032);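 further: 0% = vehicle and 100% = reference agonist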
Settings: PPARgamma LBD-SRC-2 recruitment, at 8 µM, hits give high values

Chain of Peroxisome proliferator-activated receptor gamma (Homo sapiens) (P37231 whole entry, looked up): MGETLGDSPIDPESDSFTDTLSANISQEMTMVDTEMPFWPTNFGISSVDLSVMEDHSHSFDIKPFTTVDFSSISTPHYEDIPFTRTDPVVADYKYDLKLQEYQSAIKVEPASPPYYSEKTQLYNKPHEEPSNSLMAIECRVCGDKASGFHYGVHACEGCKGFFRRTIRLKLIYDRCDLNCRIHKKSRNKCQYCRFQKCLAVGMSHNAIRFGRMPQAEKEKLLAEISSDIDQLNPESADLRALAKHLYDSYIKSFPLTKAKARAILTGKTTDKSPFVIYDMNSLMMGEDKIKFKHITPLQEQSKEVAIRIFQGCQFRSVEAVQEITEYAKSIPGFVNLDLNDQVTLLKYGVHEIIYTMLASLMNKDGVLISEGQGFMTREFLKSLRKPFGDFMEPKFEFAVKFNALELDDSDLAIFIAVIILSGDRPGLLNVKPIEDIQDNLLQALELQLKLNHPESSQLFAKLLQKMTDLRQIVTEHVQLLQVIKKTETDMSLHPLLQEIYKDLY

SMILES	activation
CC(=O)c1sc2nc(SCC(=O)N3CCCCC3)[nH]c(=O)c2c1C	27.8% (active)
COC(=O)CSc1nccc(-c2cccs2)n1	0.01% (inactive)
Oc1ccccc1N1CCN(C(=S)NCc2ccccc2)CC1	6.1% (inactive)
CN1CCN(CCC(=O)N/N=C/C=C2\N(C)c3ccccc3C2(C)C)CC1	10% (inactive)
COc1cccc(NC(=O)C(Sc2nc3ccccc3c(=O)n2CC(C)C)c2ccccc2)c1 (stereo not drawn)	1.13% (inactive)
CC1=NNC(=O)C1CCC(=O)N/N=C\c1ccc(Cl)c(Cl)c1 (stereo not drawn)	6.93% (inactive)
O=C(CSc1ccsc1[N+](=O)[O-])N1CCCCC1	22% (active)
O=C(O)Cc1sc(-c2ccc(C(=O)O)cc2)nc1-c1ccccc1	10.9% (inactive)
Cn1c(-c2sc3cc(C(F)(F)F)cnc3c2-c2ccccc2)n[nH]c1=S	49.1% (active)
O=C(Nc1ccncc1)c1ccccc1[N+](=O)[O-]	-0.46% (inactive)
CN1CCC(=NNC(=O)CN(c2cccc(Cl)c2)S(C)(=O)=O)CC1	10.8% (inactive)
CC(C(=O)N1CCOCC1)N1c2cccc3cccc(c23)S1(=O)=O (stereo not drawn)	28.1% (active)
CCOC(=O)N1CCN(c2cc(C)c([N+](=O)[O-])cc2F)CC1	-3.32% (inactive)
CNC(=O)c1ccsc1NC(=O)c1ccc(S(=O)(=O)N2CCOCC2)cc1	14.3% (inactive)
O=C(CSc1nc2c(cnn2-c2ccc(F)cc2)c(=O)[nH]1)N1CCCCCC1	5.39% (inactive)
COC(=O)c1[nH]c2ccccc2c1NC(=O)CN1CCCc2ccccc21	-0.25% (inactive)
O=C(CSc1cccc2cccnc12)N/N=C/c1cccnc1	27.4% (active)
N#Cc1ccc(-c2ccc(F)cc2)nc1Sc1ccccc1	3.38% (inactive)
O=C(CSCc1cccs1)N1CCCC1	-3.94% (inactive)
O=C(OCC1O[C@@H](OC(=O)c2cc(O)c(O)c(O)c2)[C@@H](OC(=O)c2cc(O)c(O)c(O)c2)[C@@H](OC(=O)c2cc(O)c(O)c(O)c2)[C@@H]1OC(=O)c1cc(O)c(O)c(O)c1)c1cc(O)c(O)c(O)c1 (stereo partly drawn)	27.6% (active)
Cc1cccn2c(CN(C)C3CCCc4ccccc43)c(C(=O)N3CCOCC3)nc12 (stereo not drawn)	-1.89% (inactive)
CCOc1ccc(CCNC(=O)CSc2cc(=O)n(C)c3ccc(Cl)cc23)cc1OCC	18.7% (inactive)
Cc1ccc(NC(=S)N(CCCN2CCC(C)CC2)Cc2ccco2)cc1	-0.03% (inactive)
COc1ccc(CC(NC(C)=O)C(=O)NC2CCN(C(=O)c3ccc(OC)c(OC)c3)CC2)cc1OC (stereo not drawn)	-1.68% (inactive)

SMILES	activation
CCOC(=O)c1[nH]ncc1CN1CCCC(C(=O)c2ccc(OC)cc2C)C1 (stereo not drawn)	-2.32% (inactive)
Cn1c(N)cc(-c2ccc(F)cc2)c(C#N)c1=O	1.85% (inactive)
COc1cc2c(cc1OC)C(Nc1ccc(S(N)(=O)=O)cc1)=NC(C)(C)C2	77.9% (active)
N#Cc1ccsc1NC(=O)CN1CCN(S(=O)(=O)c2cc(Cl)ccc2Cl)CC1	0.56% (inactive)
S=c1[nH]cc(-c2ccc(Cl)cc2)n1-c1ccccc1	0.94% (inactive)
CC(=O)NC1C(OCc2ccccc2)OC(COC(C)=O)C(OC(C)=O)C1OC(C)=O (stereo not drawn)	4.63% (inactive)
CC(=O)n1c(C=Nc2ccccc2)c(O)c2ccccc21	18.1% (inactive)
CCOC(=O)c1c(NC(=O)CNC2CCCc3ccccc32)sc(C(N)=O)c1C (stereo not drawn)	19.8% (inactive)
Cc1nc2ccccc2n1CC(=O)N/N=C/c1cccnc1	2.27% (inactive)
COc1ccc(/C(O)=C2/C(=O)C(=O)N(c3nc(C)c(C)s3)C2c2ccco2)cc1 (stereo not drawn)	22.7% (active)
CN1CCN(S(=O)(=O)c2ccc(NC(=S)NC(=O)C3CC3)cc2)CC1	5.04% (inactive)
O=C(CSc1c2c(nc3ccc(Cl)cc13)CCCC2)NCc1ccco1	30.9% (active)
O=C(/C=C/Nc1ccccc1OC(F)(F)F)C(F)(F)F	1.89% (inactive)
CCC(CC)C(=O)Nc1ccc(S(=O)(=O)Nc2nccs2)cc1	-6.57% (inactive)
Cc1ccc(-c2nc(C)sc2CC(=O)OCC(=O)Nc2c(F)cccc2F)cc1	5.36% (inactive)
Cc1ccc(-c2cc(C(=O)NCc3cn(C)nc3C)c3cc(Br)ccc3n2)cc1	37% (active)
COc1ccc(CSc2nc(N3CCOCC3)c3c(c2C#N)CC(C)(C)OC3)cc1	-5.06% (inactive)
O=C(C1CCCO1)N1CCN(C(=S)Nc2cccc(Cl)c2)CC1 (stereo not drawn)	-4.23% (inactive)
O=C(c1ccc(F)cc1)N1CCC(n2nnc3ccccc32)CC1	-10.4% (inactive)
O=C(N/N=C/c1ccc2c(c1)OCO2)C(=O)N1CCCC1	-5.72% (inactive)
COc1ccc(OCc2n[nH]c(=S)n2N)cc1	4.69% (inactive)
CCOC(=O)N1CCC(=NNC(N)=O)CC1	3.39% (inactive)
CCCOc1ccc(N/C=C/C(=O)C(C)(C)C)cc1	-1.64% (inactive)
COc1ccc(-c2nnco2)cc1OC	-1.39% (inactive)

SMILES	activation
O=C(CNC(=O)COc1ccccc1)NCCc1ccccn1	-3% (inactive)
O=C(Cc1ccccc1)N1CCN(S(=O)(=O)c2ccc([N+](=O)[O-])cc2)CC1	7.91% (inactive)
Cc1cccc(OCc2nnc(SCC(=O)N3CCN(C(=O)c4ccco4)CC3)n2C)c1C	4.26% (inactive)
CC(C)NC(=O)CSc1ccccc1C(=O)NCc1ccc2c(c1)OCO2	-4.93% (inactive)
Cc1cc(C)c2c(c1)cc(C)c1nnc(SCC(=O)Nc3cc(C)on3)n12	26.5% (active)
Cc1nc2ccccc2cc1OCc1ccc(F)cc1	4.89% (inactive)
CCN(CC)CCCNC(=O)CCc1ccccc1	9.5% (inactive)
CCc1ccc(NC(=O)C(C)OC(=O)/C=C/c2cccc([N+](=O)[O-])c2)cc1 (stereo not drawn)	2.51% (inactive)
NS(=O)(=O)c1ccc(CCNC(=S)Nc2ccc(S(N)(=O)=O)cc2)cc1	4.85% (inactive)
COc1cccc(-n2c(=O)c3c(C)c(C(=O)N(C)C)sc3n(CC(=O)NCCc3ccc(OC)c(OC)c3)c2=O)c1	9.15% (inactive)
O=c1c2ccccc2c(-c2ccccc2)nn1Cc1ccccc1	-3.47% (inactive)
O=C(CNS(=O)(=O)c1ccccc1)NCC(=O)OCc1ccccc1F	-5.13% (inactive)
O=C(Nc1ccc(N2CCN(C(=O)C3CC3)CC2)cc1)c1cccs1	4.68% (inactive)
CCn1c(=O)cc(SCC(=O)NCCC2=CCCCC2)c2ccccc21	16.9% (inactive)
Cc1ccccc1Cn1nc(C)c(NC(=O)C(F)(F)F)c1C	-0.15% (inactive)
O=C(CSc1ncnc2c1nnn2Cc1ccc(F)cc1)NC1CCCC1	11.8% (inactive)
O=C(Nc1ccccc1F)c1ccc(Cn2cc(Br)cn2)cc1	-1.02% (inactive)
CC(C)(C)C(=O)NC(NC(=S)Nc1ccc(S(N)(=O)=O)cc1)C(Cl)(Cl)Cl (stereo not drawn)	-5.23% (inactive)
Cn1ccc(=NC=C(C#N)C#N)c2ccccc21	-3.24% (inactive)
CC(=O)c1ccc(-n2nnnc2SCC(=O)N2CCN(C(=O)c3ccco3)CC2)cc1	-5.53% (inactive)
COc1ccc(C(=O)NCc2nnc(SCCOc3ccccc3)n2C)cc1	0.32% (inactive)
Cc1ccc(NC(=O)c2ccc(Oc3ncccn3)cc2)cc1	3.49% (inactive)
CCOC(=O)N1CCC(NC(=O)COc2cc(=O)n(C)c3ccccc23)CC1	-4.54% (inactive)
N#Cc1c(N)nc2c(c1N)CC(C(F)(F)F)O2 (stereo not drawn)	2.19% (inactive)

SMILES	activation
Cc1ccc(S(=O)(=O)c2ccc(Cl)cc2)cc1S(=O)(=O)NC(C(=O)O)C(C)C (stereo not drawn)	-4.99% (inactive)
COc1ccc(Cl)cc1C(=O)NCc1cn(C)nc1C	8.12% (inactive)
OCC1(CCc2ccccc2)CCN(Cc2ccc3nsnc3c2)CC1	39.5% (active)
CCn1c(=O)cc(SCC(=O)NCc2ccc3c(c2)OCO3)c2ccccc21	36% (active)
COc1ccc(C(=O)Nc2ccc3nc(N4CCCCC4)cc(C)c3c2)cc1OC	4.19% (inactive)
Cc1cccc(-c2ncc(CN3CCC(CO)(CCCc4ccccc4)CC3)cn2)c1	5% (inactive)
COCCNC(=O)c1ccc(N2CCC3(CC2)OCCO3)c([N+](=O)[O-])c1	-6.47% (inactive)
C=CCC(C(=O)c1ccccc1)[N+](C)(C)CC=C (stereo not drawn)	1.14% (inactive)
CSc1nc(N)c(C#N)c(-c2ccccc2Cl)c1C#N	-6.37% (inactive)
CCCC/S(C)=N/S(=O)(=O)c1ccc(C)cc1 (stereo not drawn)	4.28% (inactive)
CC(C)CNC(=O)COC(=O)c1ccccc1OCC(=O)Nc1ccc(Br)cc1	23.8% (active)
Cc1ccc(-c2nc(C)sc2CC(=O)O)cc1	-0.57% (inactive)
C#CCOCCOCCOCCNc1nc(N2CCN(C(=O)C(Cc3ccc(O)cc3)n3cc(C(N)CC(C)C)nn3)CC2)nc(N2CCN(C(=O)C(Cc3ccc(O)cc3)n3cc(C(N)C(C)CC)nn3)CC2)n1 (stereo not drawn)	-8.91% (inactive)
NC(=O)CSc1oc(-c2cccs2)nc1S(=O)(=O)c1ccccc1	36.9% (active)
CN1CCN(C(c2cc3cc4c(cc3[nH]c2=O)OCCO4)c2nnnn2C2CCCC2)CC1 (stereo not drawn)	4.65% (inactive)
Cc1cc(C(F)(F)F)n2ncc(-c3ccccc3)c2n1	6.32% (inactive)
Cc1cccc(OC(=O)c2sc3ncn(C)c(=O)c3c2C)c1	-5.78% (inactive)
Cc1nccn1CCC1CCCCN1C(=O)CCc1nnc(-c2ccsc2)o1 (stereo not drawn)	-4.68% (inactive)
O=C(Nc1ccc(Cl)cc1)C1c2cccc[n+]2CC(=O)N1Cc1ccc2c(c1)OCO2 (stereo not drawn)	-2.95% (inactive)
CC(CC(=O)Nc1ccccc1)n1ccnc1 (stereo not drawn)	8.08% (inactive)
Cc1cc(C)c2nc(N3CCCC3)c(C#N)cc2c1	1.23% (inactive)

— PubChem BioAssay AID1032 (The Scripps Research Institute Molecular Screening Center, 2008)
